# Results taken from the supplement of paper PMC3334620.
# In all, about 33,000 sequences were measured (“E-score (-0.5 to 0.5)”: median about -0.017, highest 2% from about 0.3 on). For the sample, the highest values were picked, then their nearest neighbours and some sequences at random.
# Molecular target: T1, Sut1 (UniProt P53032)
# T1 sequence: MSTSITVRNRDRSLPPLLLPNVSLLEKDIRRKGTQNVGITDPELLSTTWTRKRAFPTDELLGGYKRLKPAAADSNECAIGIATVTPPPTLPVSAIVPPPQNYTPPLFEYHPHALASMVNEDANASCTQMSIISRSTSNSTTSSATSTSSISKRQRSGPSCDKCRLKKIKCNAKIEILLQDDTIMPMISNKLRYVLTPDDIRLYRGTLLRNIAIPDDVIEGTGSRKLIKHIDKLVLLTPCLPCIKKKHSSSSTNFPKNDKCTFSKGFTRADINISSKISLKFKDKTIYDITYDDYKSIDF
# Assay: PBM E-score (8-mer binding enrichment) (E-score (-0.5 to 0.5)); higher = stronger / more preferred TF binding
# Details: protein concentration: 200 nM; construct: GST-full length
# Method in brief: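 Yeast transcription factors, full-length or as DNA-binding domains, were expressed with a GST tag using PURExpress in vitro transcription/translation. At about 100-200 nM they were applied to universal all-10-mer Agilent arrays, double-stranded by primer extension on fresh or once-stripped slides. Fluorescent anti-GST detected bound protein, and masliner normalised the scans. E-scores for ungapped eight-base words, pooled with reverse complements, came from the Universal PBM Analysis Suite.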
row,Sequence,PBM E-score
1,AAAATATA,0.267
2,CACCGGTC,-0.223
3,CTCCGTAA,0.328
4,ACTCCCGG,0.174
5,GACTGGGC,-0.0754
6,ATCCGAGC,0.0537
7,GGCCGTTA,0.137
8,ACGCGGAT,0.0724
9,AAAAAGTA,0.125
10,ATTTAACC,0.154
11,TCCCCGGA,0.364
12,AGTAGACC,-0.172
13,AAAACAAA,0.312
14,ACACTAGA,0.0902
15,GATTATAA,0.154
16,GATTGAAA,0.303
17,CTCTCACA,0.0236
18,ATATAACA,0.309
19,AATACAAA,0.348
20,AGATATAG,0.18
21,GCTTCGAC,-0.218
22,GCCGATAA,0.00363
23,CTTATAAA,0.181
24,CGCCGAAA,-0.00015
25,ATCCGACA,0.0788

row,Sequence,PBM E-score
1,ATCCGGCG,-0.00912
2,ACTGGGGC,-0.231
3,TCCGTTAA,0.326
4,CGATTTAA,0.242
5,CGGAAATC,0.212
6,CGATTTCA,0.0969
7,AAATATTA,0.227
8,AACTCCCC,-0.0339
9,CGTTGGCA,-0.0897
10,CAATTCCG,0.305
11,AGGATGCG,-0.116
12,TAGTCCCA,-0.21
13,AATCCGAG,0.0276
14,AATTAATA,0.327
15,GAACAGAC,0.0707
16,CGCCGGCC,-0.0583
17,ACCTTGAC,-0.143
18,CGGTTTTC,0.176
19,GCAATACA,0.196
20,ATACAAAC,0.298
21,CGCTCGGA,0.29
22,GAGTGGTA,-0.0154
23,AACGTCTT,-0.113
24,ACGGACTA,0.431
25,GCCCGGGC,-0.0214

row,Sequence,PBM E-score
1,CATAGCCC,-0.196
2,GGATAGCC,0.0369
3,TCTCAGAA,-0.12
4,CGGAGTAG,0.49
5,CCTGATTC,-0.00501
6,ACCCGGGC,-0.0147
7,AGTGTGGA,0.0491
8,CTCTGGTC,-0.00832
9,AAGTCCGC,0.486
10,AACCGGAT,0.222
11,AAATTAAA,0.333
12,AACCGAAT,0.099
13,CCTCCCGA,-0.289
14,GAAACTAC,0.145
15,AGCTCGGA,0.336
16,AAATTTCA,0.00137
17,AACCCGAG,0.0811
18,CAATCTCA,-0.0455
19,ACTTAAAA,0.307
20,ATCGGACC,0.353
21,CGGTCAAG,-0.09
22,ACTCCGCG,0.476
23,CGCCGATA,-0.197
24,ATCTCCGA,0.477
25,AAACCCCG,0.441

row,Sequence,PBM E-score
1,TGTCCTAA,-0.0608
2,AACGGAGT,0.478
3,CGGAGAGC,0.109
4,AACCCGAT,-0.0428
5,CCTAACCA,0.0768
6,CAATCGAG,-0.309
7,GCCTTAAA,0.0657
8,CGATGCTC,0.156
9,AGCGGAGC,0.137
10,AATCGGCA,0.107
11,CAAGCCAA,-0.059
12,ACCAAACT,-0.0181
13,GAAAAACA,0.125
14,CTTGGAGA,-0.00672
15,AGAGTTAA,0.0656
16,TCTAATAA,0.173
17,CGCCGCGA,0.0357
18,ATAAAATC,0.162
19,CGGAGAAG,0.36
20,CACCGTAC,0.0478
21,CTATCGGC,-0.13
22,CGAGTCCA,-0.139
23,AGACCGGA,0.277
24,GTCTTAAA,0.00721
25,GTCGGAAC,0.134

row,Sequence,PBM E-score
1,ATTCCGCG,0.18
2,ACCACTCT,-0.157
3,CGACTCCC,-0.211
4,AACTAACA,0.0858
5,GGGAGTAC,-0.064
6,CACCGTAA,0.0107
7,AACACCGC,-0.0108
8,GATAAATA,0.325
9,ATAATTAA,0.314
10,CTTTCGGA,0.395
11,ACAGCATG,-0.124
12,CATTCCGA,0.25
13,CCCTCCGC,-0.318
14,CTGGAGCC,-0.204
15,ACGTAGGC,-0.171
16,CCGGGTTC,-0.0363
17,CCCTCGCG,-0.204
18,ATTGTATG,0.175
19,AAGAAGGA,0.0609
20,AAGAAATT,0.313
21,AGTCCGTG,0.431
22,CTGCTTGA,-0.153
23,AATTCGGG,0.17
24,AATCAAGA,0.0025
25,AGTTCGGC,0.126

row,Sequence,PBM E-score
1,ATCCCGGG,-0.07
2,ATAACGGG,0.0139
3,GGATAAAA,0.252
4,ACTCCGTA,0.478
5,TCACTTCA,-0.0869
6,GTTTCGAA,0.0889
7,GCATTATA,0.118
8,AACGGATA,0.285
9,AGGGCTGA,-0.161
10,ACTATTCT,0.0103
11,ATAATTAC,0.283
12,AATCGGCG,-0.0941
13,CCATCTCC,0.256
14,ATTATATC,0.262
15,ACTCGGCG,0.0415
16,TACCGGAA,0.298
17,ATCGGCGC,-0.0591
18,TGAATTCA,0.0862
19,ATGCCGGC,-0.0395
20,AGACTTCA,-0.0862
21,CTTTAATC,0.183
22,ACTAAGTC,0.0911
23,CAATATAG,0.1
24,ACCCCGAT,0.342
25,AAAATAAC,0.12

row,Sequence,PBM E-score
1,AAAAGTCT,0.102
2,GAGCTACA,-0.127
3,GCTCGGAC,0.365
4,ATTATAAA,0.275
5,AAAATTTT,0.236
6,GACCCGGA,0.204
7,ACGTTTGA,0.132
8,ATTACTGA,0.037
9,GACTGATA,0.0856
10,TAATTATA,0.349
11,TACGGAGA,0.32
12,AAGCGACC,0.0829
13,AAGCATAC,0.164
14,ATGACAAT,0.198
15,AAACCGGT,-0.0411
16,TGTGTAAA,0.194
17,ATGTGCGA,-0.0365
18,CTCCGCGC,0.327
19,CACGGACA,0.153
20,AAGATAAA,0.199
21,CGTCTGTC,-0.213
22,CTTAGTCC,0.113
